Measured values: PMC7862700, “An all-to-all approach to the identification of sequence-specific readers for epigenetic DNA modifications on cytosine”

What was measured:
Experiment in all cases: DAPPL (digital affinity profiling via proximity ligation, sequencing); 10 mM Tris-HCl pH 7.5, 50 mM NaCl, 1 mM DTT, 4% glycerol, room temperature, 30 min; GST-TFs on glutathione beads, 16-mer random dsDNA library, 0.1% formaldehyde crosslink after washing; high values mean tight binding
Conditions in all cases: protein: recombinant; tags: N-terminal GST; dsDNA, one strand shown
ETV2 = molecular target: T1, ETV2 (Homo sapiens, UniProt O00321 1-342)
T1 sequence: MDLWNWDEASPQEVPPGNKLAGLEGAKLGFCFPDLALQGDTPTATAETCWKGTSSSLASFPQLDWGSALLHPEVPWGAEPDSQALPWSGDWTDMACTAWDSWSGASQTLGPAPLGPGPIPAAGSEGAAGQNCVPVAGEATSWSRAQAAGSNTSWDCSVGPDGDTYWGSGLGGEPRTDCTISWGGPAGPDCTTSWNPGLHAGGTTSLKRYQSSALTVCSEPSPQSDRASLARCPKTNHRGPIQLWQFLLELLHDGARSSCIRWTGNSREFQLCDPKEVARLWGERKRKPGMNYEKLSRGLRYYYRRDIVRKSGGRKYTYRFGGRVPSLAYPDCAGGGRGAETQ
Method in brief: (§1)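 Sequencing on an Illumina NextSeq500 followed washing, crosslinking with 0.1% formaldehyde, proximity ligation (BsaI/T4 ligase, 1 h, 37 °C) and PCR amplification of pools that had been incubated for 30 min at room temperature with 200 nmole of a random double-stranded 16-mer DNA library in Tris/NaCl/DTT/glycerol buffer. Each pool held DNA-barcoded human transcription factors, expressed in yeast as GST fusions and captured on glutathione beads, plus a tag-only sample. Binding signal is a hexamer's read frequency for a factor divided by its frequency in the tag-only sample.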

ELF3 = molecular target: T2, ELF3 (Homo sapiens, UniProt P78545 1-371)
T2 sequence: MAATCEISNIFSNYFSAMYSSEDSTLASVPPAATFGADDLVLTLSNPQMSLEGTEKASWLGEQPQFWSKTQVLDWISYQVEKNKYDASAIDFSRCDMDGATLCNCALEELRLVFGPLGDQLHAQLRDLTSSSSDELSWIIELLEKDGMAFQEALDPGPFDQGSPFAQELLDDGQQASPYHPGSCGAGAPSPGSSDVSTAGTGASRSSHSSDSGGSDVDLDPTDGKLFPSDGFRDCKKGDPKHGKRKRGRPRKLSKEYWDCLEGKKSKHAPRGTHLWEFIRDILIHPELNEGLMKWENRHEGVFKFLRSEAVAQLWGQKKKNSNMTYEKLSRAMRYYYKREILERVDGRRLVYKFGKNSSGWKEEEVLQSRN
Method in brief: as §1

ETV1 = ETV1 (Homo sapiens, UniProt P50549 1-477)
Sequence of ETV1 (P50549 whole entry): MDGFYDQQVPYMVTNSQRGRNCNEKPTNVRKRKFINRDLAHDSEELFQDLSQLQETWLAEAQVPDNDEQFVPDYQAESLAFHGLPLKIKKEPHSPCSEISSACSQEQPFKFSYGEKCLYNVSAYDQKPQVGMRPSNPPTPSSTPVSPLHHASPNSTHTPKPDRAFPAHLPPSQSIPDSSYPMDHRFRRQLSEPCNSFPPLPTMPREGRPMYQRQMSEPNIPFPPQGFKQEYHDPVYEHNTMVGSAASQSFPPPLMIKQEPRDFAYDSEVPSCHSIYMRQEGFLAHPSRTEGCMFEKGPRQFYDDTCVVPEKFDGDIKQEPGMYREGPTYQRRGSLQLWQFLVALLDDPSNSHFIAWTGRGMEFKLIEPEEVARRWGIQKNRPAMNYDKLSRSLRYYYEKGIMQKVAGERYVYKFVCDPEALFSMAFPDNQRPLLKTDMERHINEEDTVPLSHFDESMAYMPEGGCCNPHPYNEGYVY
Method in brief: as §1

ERF = molecular target: T3, ERF (Homo sapiens, UniProt P50548 1-548)
T3 sequence: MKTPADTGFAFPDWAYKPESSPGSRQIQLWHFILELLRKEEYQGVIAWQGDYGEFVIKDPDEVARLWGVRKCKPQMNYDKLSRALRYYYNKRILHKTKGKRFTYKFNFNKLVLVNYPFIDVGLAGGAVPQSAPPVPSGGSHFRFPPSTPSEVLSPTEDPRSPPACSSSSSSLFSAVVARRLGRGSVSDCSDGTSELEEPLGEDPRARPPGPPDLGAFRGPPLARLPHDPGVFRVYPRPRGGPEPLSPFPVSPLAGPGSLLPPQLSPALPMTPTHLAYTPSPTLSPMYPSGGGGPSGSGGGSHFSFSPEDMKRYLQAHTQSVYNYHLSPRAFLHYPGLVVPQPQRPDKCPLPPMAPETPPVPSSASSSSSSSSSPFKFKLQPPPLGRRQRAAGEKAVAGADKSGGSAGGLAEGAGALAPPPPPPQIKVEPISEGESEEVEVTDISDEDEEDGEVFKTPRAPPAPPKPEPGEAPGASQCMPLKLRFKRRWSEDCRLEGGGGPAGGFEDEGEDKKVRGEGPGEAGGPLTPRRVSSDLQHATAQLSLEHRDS
Method in brief: as §1

ETV3L = molecular target: T4, ETV3L (Homo sapiens, UniProt Q6ZN32 1-361)
T4 sequence: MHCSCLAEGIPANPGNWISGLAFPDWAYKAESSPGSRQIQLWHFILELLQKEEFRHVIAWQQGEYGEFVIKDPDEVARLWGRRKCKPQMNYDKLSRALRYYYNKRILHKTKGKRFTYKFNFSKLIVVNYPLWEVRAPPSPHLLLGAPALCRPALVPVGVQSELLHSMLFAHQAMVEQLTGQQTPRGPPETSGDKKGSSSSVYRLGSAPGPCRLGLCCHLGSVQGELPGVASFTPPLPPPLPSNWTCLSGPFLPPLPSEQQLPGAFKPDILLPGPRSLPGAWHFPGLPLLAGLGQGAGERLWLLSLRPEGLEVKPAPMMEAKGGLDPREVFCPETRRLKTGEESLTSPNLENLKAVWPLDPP
Method in brief: as §1

ETS2 = molecular target: T5, ETS2 (Homo sapiens, UniProt P15036 1-469)
T5 sequence: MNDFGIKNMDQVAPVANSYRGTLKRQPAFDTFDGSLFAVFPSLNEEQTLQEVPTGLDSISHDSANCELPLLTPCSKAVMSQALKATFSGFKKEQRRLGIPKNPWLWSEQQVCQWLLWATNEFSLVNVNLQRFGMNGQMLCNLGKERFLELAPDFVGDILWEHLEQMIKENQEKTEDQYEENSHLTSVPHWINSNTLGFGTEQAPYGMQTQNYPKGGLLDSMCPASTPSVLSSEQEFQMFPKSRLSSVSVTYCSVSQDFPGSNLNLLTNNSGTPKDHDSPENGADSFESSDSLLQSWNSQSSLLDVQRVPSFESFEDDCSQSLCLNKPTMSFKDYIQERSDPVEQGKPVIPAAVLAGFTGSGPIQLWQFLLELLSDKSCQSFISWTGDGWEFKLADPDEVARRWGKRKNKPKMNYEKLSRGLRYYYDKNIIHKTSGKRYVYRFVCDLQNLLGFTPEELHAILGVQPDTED
Method in brief: as §1

SPDEF = molecular target: T6, SPDEF (Homo sapiens, UniProt O95238 1-335)
T6 sequence: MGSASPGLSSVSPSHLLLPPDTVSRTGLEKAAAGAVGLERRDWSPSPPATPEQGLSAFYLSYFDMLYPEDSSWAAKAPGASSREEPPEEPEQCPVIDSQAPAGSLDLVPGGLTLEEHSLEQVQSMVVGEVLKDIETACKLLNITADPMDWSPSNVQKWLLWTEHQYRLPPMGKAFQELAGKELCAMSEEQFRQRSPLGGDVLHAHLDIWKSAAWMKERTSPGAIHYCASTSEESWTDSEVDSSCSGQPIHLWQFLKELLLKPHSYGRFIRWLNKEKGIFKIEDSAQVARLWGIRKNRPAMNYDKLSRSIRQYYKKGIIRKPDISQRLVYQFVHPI
Method in brief: as §1

ETV7 = molecular target: T7, ETV7 (Homo sapiens, UniProt Q9Y603 1-341)
T7 sequence: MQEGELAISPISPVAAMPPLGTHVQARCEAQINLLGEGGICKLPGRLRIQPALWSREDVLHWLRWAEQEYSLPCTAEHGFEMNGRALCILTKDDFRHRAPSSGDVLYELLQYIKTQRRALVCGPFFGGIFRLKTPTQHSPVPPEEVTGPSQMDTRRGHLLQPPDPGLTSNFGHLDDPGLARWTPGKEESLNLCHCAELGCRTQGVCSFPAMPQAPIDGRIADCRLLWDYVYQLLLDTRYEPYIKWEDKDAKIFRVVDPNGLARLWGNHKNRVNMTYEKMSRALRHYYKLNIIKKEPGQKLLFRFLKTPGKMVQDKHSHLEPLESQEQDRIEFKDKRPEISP
Method in brief: as §1

ETV3 = molecular target: T8, ETV3 (Homo sapiens, UniProt P41162-2 1-143)
T8 sequence: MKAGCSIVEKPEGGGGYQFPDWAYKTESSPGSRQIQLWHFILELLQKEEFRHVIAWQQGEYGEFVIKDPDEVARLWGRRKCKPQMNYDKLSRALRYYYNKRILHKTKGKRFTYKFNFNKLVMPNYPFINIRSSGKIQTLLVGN
Method in brief: as §1

ETV6 = ETV6 (Homo sapiens, UniProt P41212 1-452)
Sequence of ETV6 (P41212 whole entry): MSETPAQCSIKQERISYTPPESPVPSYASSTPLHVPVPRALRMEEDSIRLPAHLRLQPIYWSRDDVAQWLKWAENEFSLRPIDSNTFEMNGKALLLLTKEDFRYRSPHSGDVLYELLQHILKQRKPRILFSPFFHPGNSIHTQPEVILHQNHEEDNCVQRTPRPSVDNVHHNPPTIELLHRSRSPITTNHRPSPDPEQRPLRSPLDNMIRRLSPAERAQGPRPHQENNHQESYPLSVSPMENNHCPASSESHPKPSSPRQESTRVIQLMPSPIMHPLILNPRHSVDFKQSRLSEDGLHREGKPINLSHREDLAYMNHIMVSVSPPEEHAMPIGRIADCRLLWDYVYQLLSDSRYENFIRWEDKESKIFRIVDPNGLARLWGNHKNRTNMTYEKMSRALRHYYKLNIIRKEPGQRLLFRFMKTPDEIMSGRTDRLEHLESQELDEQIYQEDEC
Method in brief: as §1

TGTAAC
binding signal (ETV2): 1.21 fold enrichment (6-mer frequency, TF over GST control) | binding signal (ELF3): 1.22 fold enrichment (6-mer frequency, TF over GST control) | binding signal (ETV1): 1.28 fold enrichment (6-mer frequency, TF over GST control) | binding signal (ERF): 1.23 fold enrichment (6-mer frequency, TF over GST control) | binding signal (ETV3L): 1.15 fold enrichment (6-mer frequency, TF over GST control) | binding signal (ETS2): 1.32 fold enrichment (6-mer frequency, TF over GST control) | binding signal (SPDEF): 1.23 fold enrichment (6-mer frequency, TF over GST control) | binding signal (ETV7): 1.18 fold enrichment (6-mer frequency, TF over GST control) | binding signal (ETV3): 1.24 fold enrichment (6-mer frequency, TF over GST control) | binding signal (ETV6): 1.2 fold enrichment (6-mer frequency, TF over GST control)
